Measurements reported in the supplement of paper PMC7380943.
± gives the standard deviation of the averaged measurements.

Columns and labels:
[1] = test system: CLZ3 (HCA2 human fibroblast dual HR-NHEJ reporter); assay: NHEJ repair efficiency (GFP+ cells) relative to control (log10 fold); higher = more non-homologous end joining; conditions: 5 µM; doxycycline 0.5 ug/mL
[2] = test system: CLZ3 (HCA2 human fibroblast dual HR-NHEJ reporter); assay: HR repair efficiency (tdTomato+ cells) relative to control (log10 fold); higher = more homologous recombination; conditions: 5 µM; doxycycline 0.5 ug/mL
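For HR repair efficiency (tdTomato+ cells) relative to control in this document: compound given one day before doxycycline, which switches on I-SceI endonuclease expression to create double-strand breaks within the integrated reporter.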
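For NHEJ repair efficiency (GFP+ cells) relative to control in this document: compound given one day ahead of doxycycline, which switches on I-SceI endonuclease to cut the chromosomally integrated reporter and create DSBs.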

| SMILES | NHEJ repair efficiency (log10) [1] | HR repair efficiency (log10) [2] |
| --- | --- | --- |
| COc1c(O[C@@H]2O[C@H](CO)[C@@H](O)[C@H](O)[C@H]2O)cc2occ(-c3ccc(O)cc3)c(=O)c2c1O [Tectoridin] | 0.116 | 0.192 |
| O=C1Nc2ccccc2/C1=C1/Nc2ccccc2C1=O [Indirubin] | -0.0691 | -0.00679 |
| C=C[C@H]1[C@H](O[C@@H]2O[C@H](CO)[C@@H](O)[C@H](O)[C@H]2O)OC=C(C(=O)OC)[C@H]1CCOC(=O)c1cc(O)c(O)c(O)c1 [Cornuside] | 0.0361 | 0.162 |
| O=C(O)[C@H]1O[C@@H](Oc2cc(O)c3c(=O)cc(-c4ccc(O)cc4)oc3c2)[C@H](O)[C@@H](O)[C@@H]1O [Apigenin-7-O-Glucronide] | -0.216 | 0.161 |
| CCCCC/C=C\C/C=C\CCCCCCCC(=O)O [Linoleic Acid] | 0.0448 | -0.0026 |
| Cc1cc(O)c2c(c1)C(=O)c1cc(O)cc(O)c1C2=O [Emodin] | -0.0237 | 0.049 |
| C=C(C)[C@@H]1CC[C@]2(C(=O)O[C@@H]3O[C@H](CO[C@@H]4O[C@H](CO)[C@@H](O[C@@H]5O[C@@H](C)[C@H](O)[C@@H](O)[C@H]5O)[C@H](O)[C@H]4O)[C@@H](O)[C@H](O)[C@H]3O)CC[C@]3(C)[C@H](CC[C@@H]4[C@@]5(C)CC[C@H](O[C@@H]6OC[C@H](O)[C@H](O)[C@H]6O[C@@H]6O[C@@H](C)[C@H](O)[C@@H](O)[C@H]6O)[C@@](C)(CO)[C@@H]5CC[C@]43C)[C@@H]12 [Anemoside B4] | -0.0464 | 0.0526 |
| COc1ccc(-c2cc(=O)c3c(O)c(OC)c(O)c(OC)c3o2)cc1 [Nevadensin] | -0.111 | 0.0179 |
| Oc1ccc2c(c1)OC[C@]1(O)Cc3cc(O)c(O)cc3[C@H]21 [Brazilin] | -0.0322 | -0.00638 |
| O=C(C=Cc1ccc(O)c(O)c1)O[C@H]1[C@H](O)C[C@](O)(C(=O)O)C[C@H]1OC(=O)C=Cc1ccc(O)c(O)c1 [Isochlorogenic acid C] | 0.118 | 0.0227 |
| CC1=C2C(=O)O[C@@H](c3ccoc3)[C@]2(C)CCC1 [Fraxinellone] | 0.105 | 0.113 |
| CC(C)=CCC[C@](C)(O[C@@H]1O[C@H](CO[C@@H]2O[C@@H](CO)[C@H](O)[C@H]2O)[C@@H](O)[C@H](O)[C@H]1O)[C@H]1CC[C@]2(C)[C@@H]1[C@H](O)C[C@@H]1[C@@]3(C)CC[C@H](O[C@@H]4O[C@H](CO)[C@@H](O)[C@H](O)[C@H]4O[C@@H]4O[C@H](CO)[C@@H](O)[C@H](O)[C@H]4O)C(C)(C)[C@@H]3CC[C@]12C [Ginsenoside Rc] | 0.0541 | 0.0964 |
| C/C=C/C#CC#C[C@@H](O)[C@@H](/C=C/CCCO)O[C@@H]1O[C@H](CO)[C@@H](O)[C@H](O)[C@H]1O [Lobetyolin] | 0.048 | 0.131 |
| C[N+](C)(C)C[C@H](O)CC(=O)[O-] [L-Carnitine] | -0.0644 | 0.0663 |
| O=C1c2c(O)cccc2C([C@@H]2O[C@H](CO)[C@@H](O)[C@H](O)[C@H]2O)c2cc(CO)cc(O)c21 (some centres not stated) [Barbaloin] | 0.0217 | 0.119 |
| O=C[C@H](O)[C@@H](O)[C@H](O)[C@H](O)CO[C@H]1O[C@H](CO[C@H]2O[C@H](CO)[C@H](O)[C@H](O)[C@H]2O)[C@H](O)[C@H](O)[C@H]1O [Manninotriose] | 0.0359 | 0.0215 |
| Cc1c(O)c(C)c2c(c1O)C(=O)C[C@@H](c1ccc(O)cc1)O2 [Farrerol] | -0.0045 | 0.437 |
| C[C@@H]1[C@H]2[C@H](O[C@@H]3O[C@H](CO)[C@@H](O)[C@H](O)[C@H]3O)OC=C(C(=O)O)[C@H]2C[C@@H]1O [Loganic Acid] | 0.0621 | 0.135 |
| O=C(CCc1ccc(O)cc1)c1c(O)cc(O)cc1O[C@@H]1OC(CO)[C@@H](O)[C@@H](O)C1O (some centres not stated) [Phloridzin] | -0.0404 ± 0.071 | 0.0182 ± 0.039 |
| CC(C)C(C)C(O)C(O)C(C)C1CCC2C3COC(=O)C4CC(O)C(O)CC4(C)C3CCC12C (configuration not stated) [Brassinolide] | -0.122 | -0.073 |
| C[C@@H]1CC[C@@]2(OC1)O[C@H]1C[C@H]3[C@@H]4CC=C5C[C@@H](O)C[C@@H](O[C@@H]6O[C@H](C)[C@H](O)[C@H](O[C@@H]7OC[C@@H](O)[C@H](O)[C@H]7O)[C@H]6O[C@@H]6O[C@@H](C)[C@H](O)[C@@H](O)[C@H]6O)[C@]5(C)[C@H]4CC[C@]3(C)[C@H]1[C@@H]2C [Ophiopogonin D] | -0.0762 | -0.0693 |
| O=C(/C=C/c1ccc(O)c(O)c1)OC1(C(=O)O)C[C@@H](O)C(O)[C@H](O)C1 (some centres not stated) [1-Caffeoylquinic Acid] | -0.0477 | 0.0171 |
| CN1Cc2c(ccc3c2OCO3)[C@@]2(C)[C@@H](O)Cc3cc4c(cc3[C@@H]12)OCO4 [Corynoline] | -0.128 | -0.201 |

| SMILES | NHEJ repair efficiency (log10) [1] | HR repair efficiency (log10) [2] |
| --- | --- | --- |
| COc1ccc(-c2oc3cc(O)cc(O)c3c(=O)c2O)cc1 [Kaempferide] | -0.0948 | -0.167 |
| C/C1=C\CC[C@]23O[C@H]2[C@@H](OC3=O)c2c(C)coc2C1 [Linderane] | -0.0245 | 0.0607 |
| O=C1c2c(O)cc(O)cc2OC(c2ccc(O)c(O)c2)C1O (configuration not stated) [Taxifolin] | -0.132 | -0.0702 |
| COc1ccc(-c2cc(=O)c3c(OC)c(OC)c(OC)c(OC)c3o2)cc1 [Tangeretin] | -0.13 | -0.0674 |
| COc1cc2c(cc1OC)[C@H]1[C@@H](C)c3ccc(OC)c(OC)c3CN1CC2 [Corydaline] | -0.196 | -0.191 |
| Oc1cc(O)c2c(c1)OC(c1ccc(O)c(O)c1)C(OC1(c3ccc(O)c(O)c3)Oc3cc(O)cc(O)c3C(O)C1O)C2 (configuration not stated) [Procyanidins] | 0.0386 | 0.123 |
| COc1ccc2[nH]cc(CCNC(C)=O)c2c1 [Melatonin] | 0.0863 | 0.227 |
| C[C@@H]1O[C@@H](OC[C@H]2O[C@@H](OCCc3ccc(O)c(O)c3)[C@H](O)[C@@H](O)[C@@H]2OC(=O)/C=C/c2ccc(O)c(O)c2)[C@H](O)[C@H](O)[C@H]1O [Forsythoside A] | 0.0797 | 0.189 |
| O=C(/C=C/c1ccc(O)c(O)c1)O[C@@H]1C[C@](O)(C(=O)O)C[C@@H](O)[C@H]1O [Chlorogenic Acid] | 0.0025 | -0.132 |
| COc1ccc(/C=C/c2cc(O)cc(O[C@@H]3O[C@H](CO)[C@@H](O)[C@H](O)[C@H]3O)c2)cc1O [Rhapontin] | 0.134 | 0.0931 |
| CCCCCCCCCCCCCCCC(=O)O [Palmitic Acid] | 0.0513 | 0.0657 |
| O=C(/C=C/c1ccc(O)cc1)C1=C(O)C(O)([C@@H]2O[C@H](CO)[C@@H](O)[C@H](O)[C@H]2O)C(O)=C([C@@H]2O[C@H](CO)[C@@H](O)[C@H](O)[C@H]2O)C1=O (some centres not stated) [Hydroxysafflor yellow A] | 0.0258 | 0.0597 |
| O=C1c2ccccc2C(=O)c2c1cc(O)c(CO)c2O [Lucidin] | 0.134 | 0.258 |
| O=C(O[C@@H]1Cc2c(O)cc(O)cc2O[C@@H]1c1ccc(O)c(O)c1)c1cc(O)c(O)c(O)c1 [Epicatechin Gallate] | -0.236 | -0.0859 |
| COc1cc(/C=C/C(=O)O)ccc1O [Ferulaic Acid] | -0.0555 | -0.0235 |
| C[C@@H]1O[C@@H](OC[C@H]2O[C@@H](OCCc3ccc(O)c(O)c3)[C@H](O)[C@@H](O)[C@@H]2O)[C@H](O)[C@H](O)[C@H]1O [Forsythoside E] | -0.0418 | 0.0386 |
| C[C@@H]1O[C@@H](O[C@H]2[C@H](Oc3c(-c4ccc(O)cc4)oc4cc(O)cc(O)c4c3=O)O[C@H](CO)[C@@H](O)[C@@H]2O)[C@H](O)[C@H](O)[C@H]1O [Kaempferol 3-O-Neohesperidoside] | 0.0799 | 0.307 |
| COc1ccc(-c2cc(=O)c3c(O)cc(O)c(-c4cc(-c5cc(=O)c6c(O)cc(OC)cc6o5)ccc4OC)c3o2)cc1 [Sciadopitysin] | 0.0652 | 0.234 |
| C[C@@H]1CC[C@@]2(OC1)O[C@H]1C[C@H]3[C@@H]4CC=C5C[C@@H](O[C@@H]6O[C@H](CO)[C@@H](O)[C@H](O)[C@H]6O)CC[C@]5(C)[C@H]4CC[C@]3(C)[C@H]1[C@@H]2C [Diosgenin glucoside] | -0.0975 | 0.0102 |
| COc1cc2oc(=O)ccc2c(OC)c1C[C@@H](O)C(C)(C)O [Toddalolactone] | 0.0484 | 0.018 |
| O=c1oc2c(O)cc(O)cc2c2oc3cc(O)c(O)cc3c12 [Isodemethylwedelolacton] | -0.0118 | 0.0907 |
| Oc1cc(O)c2c(c1)OC(c1ccc(O)c(O)c1)C(O)C2 (single isomer, unassigned; (+)) [(+)-Catechin] | 0.0406 | -0.0449 |
| COc1cc(C2Oc3ccc(C4Oc5cc(O)cc(O)c5C(=O)C4O)cc3OC2CO)ccc1O (configuration not stated) [Iso-Silybin] | -0.138 | -0.241 |
